This passage reports growth results from PubChem BioAssay (NCI).

Some test systems named below: NCI-H23 lung; NCI-H226 lung; NCI-H322M lung; HOP-62 NSCLC; NCI-H460 lung; HOP-92 NSCLC; NCI-H522 lung; A549/ATCC NSCLC; 786-0 renal; COLO 205 colon; DU-145 prostate; K-562 leukemia; MALME-3M melanoma; MDA-MB-231 breast; RXF 393 renal; SF-268 CNS; SF-295 CNS; SF-539 CNS; UACC-257 melanoma; M14 melanoma.
Assay in all cases: NCI-60 one-dose screen, 48 h (100 = growth as untreated, 0 = no growth, -100 = all killed)
Common to all, as to settings: 10 µM unless noted

Compounds without any hit were thinned out: in the full panel of roughly 83,000, 20% have a hit.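 Cell lines were cultured in 96-well plates, exposed to a single compound concentration, and assessed for percent growth 48 hours later.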 Unmarked numbers belong to inactive results. Calls of active or inactive are those of the source. Rule for the calls: active = growth percent below 10; inactive = the rest.

Regarding `CC1(C)Cc2c(Br)c(Br)c(Br)c(OCC(O)CN3CCOCC3)c2O1` (stereo not given), the growth in the test with NCI-H23 lung is 93.9%; with NCI-H226 lung, 109%; with NCI-H322M lung it was 72.4%; in the test with HOP-62 NSCLC it was 97.3%; in the test on NCI-H460 lung, 93.8%; in the test with HOP-92 NSCLC, -38.2% (active). The growth is -84.2% (active) in the test with NCI-H522 lung; 86.7% with A549/ATCC NSCLC; 79.2% in the test with 786-0 renal; 116% in the test with COLO 205 colon; 106% in the test with DU-145 prostate; 44.1% with K-562 leukemia. The growth with MALME-3M melanoma is 35%; in the test on MDA-MB-231 breast, 83.2%; in the test with RXF 393 renal it was 70.6%; in the test on SF-268 CNS, 105%; in the test with SF-295 CNS, 113%; in the test with SF-539 CNS it was 92.9%. Besides, the growth in the test with UACC-257 melanoma was 97.3%; in the test on M14 melanoma it was 94.5%.

Consider `Cc1c(Cl)cccc1NC(=O)c1sc2nc3c(cc2c1N)CCCCCC3`, for which the growth in the test with NCI-H23 lung is 42.7%; with NCI-H226 lung it was 52.2%; with NCI-H322M lung, 45.6%; in the test on HOP-62 NSCLC, 30.6%; in the test with NCI-H460 lung it was 8.77% (active); in the test on HOP-92 NSCLC, 29.3%. The growth in the test on NCI-H522 lung is -27.7% (active); in the test on A549/ATCC NSCLC, 19.1%; in the test with 786-0 renal it was 23.3%; in the test on COLO 205 colon, -12% (active); with DU-145 prostate, 9.29% (active); in the test on K-562 leukemia, 9.93% (active). Further, the growth is 58% in the test on MALME-3M melanoma; 34.2% in the test with MDA-MB-231 breast; 12.2% in the test with RXF 393 renal; 35.7% in the test with SF-268 CNS; 24.6% in the test on SF-295 CNS; 0.159% (active) in the test on SF-539 CNS. In addition, the figures for the growth with UACC-257 melanoma and with M14 melanoma were 59.6% and 8.66% (active), respectively.

For `N#Cc1c(-c2ccc(F)cc2)nc(N=Nc2c(O)[nH]c3ccc(Cl)cc23)nc1N1CCOCC1`, the growth in the test on NCI-H23 lung is 37.4%; in the test with NCI-H226 lung, 10.5%; in the test on NCI-H322M lung, 46.9%; with HOP-62 NSCLC, 11.6%; in the test on NCI-H460 lung it was 51.8%; in the test with HOP-92 NSCLC, -9.97% (active). Moreover, the growth in the test with NCI-H522 lung was 53.4%; with A549/ATCC NSCLC it was 23.8%; in the test with 786-0 renal it was 17%; with COLO 205 colon it was 65.5%; with DU-145 prostate, 40%; with K-562 leukemia, 62.4%. Moreover, the growth is 38% with MALME-3M melanoma; 26.9% in the test with MDA-MB-231 breast; 8.65% (active) in the test on RXF 393 renal; 41.4% with SF-268 CNS; 13.9% in the test on SF-295 CNS; 2.98% (active) with SF-539 CNS. Further, the values for the growth in the test on UACC-257 melanoma and in the test on M14 melanoma were 57.3% and 51.5%, respectively.

With `CCCCn1c2cc(OCc3cn(-c4ccc(Cl)cc4)nn3)ccc2c2ccnc(C)c21`, the growth with NCI-H23 lung is 32.4%; in the test on NCI-H226 lung, 52.3%; with NCI-H322M lung it was 56.6%; with HOP-62 NSCLC it was 41.2%; in the test on NCI-H460 lung, 21.5%; with HOP-92 NSCLC, 36.9%. The growth with NCI-H522 lung is 24.2%; in the test on A549/ATCC NSCLC, 42.1%; in the test with 786-0 renal, -10.3% (active); in the test with COLO 205 colon, 21.9%; in the test with DU-145 prostate, 72.5%; with K-562 leukemia, 14.4%. The growth with MALME-3M melanoma was 53.9%; in the test with MDA-MB-231 breast, 16.7%; in the test with RXF 393 renal, 47.6%; in the test on SF-268 CNS, 74.6%; in the test with SF-295 CNS, 40.2%; in the test on SF-539 CNS it was 55%. Moreover, the growth with UACC-257 melanoma was 33.6%; in the test with M14 melanoma it was 40.6%.

For the compound `COc1cc2c(cc1OC)C(Sc1ccc(Cl)cc1)c1c(nc(N)c(C#N)c1N)O2` (stereo not given), the growth was -20.2% (active) with NCI-H23 lung; 16.2% in the test on NCI-H226 lung; 42.1% in the test with NCI-H322M lung; 63% with HOP-62 NSCLC; -55% (active) in the test on NCI-H460 lung; 20.1% in the test with HOP-92 NSCLC. Besides, the growth with NCI-H522 lung was -67.6% (active); with A549/ATCC NSCLC, 44.1%; in the test on 786-0 renal, -17.1% (active); in the test on COLO 205 colon, -65.6% (active); with DU-145 prostate, 5.73% (active); with K-562 leukemia, 0.964% (active). The growth in the test on MALME-3M melanoma was -28.6% (active); with MDA-MB-231 breast it was -20.1% (active); with RXF 393 renal it was -65.4% (active); in the test on SF-268 CNS, 35.7%; in the test with SF-295 CNS, 43.8%; in the test on SF-539 CNS, -21.9% (active). In addition, the results for the growth in the test on UACC-257 melanoma and in the test on M14 melanoma were 22.5% and -21.2% (active), respectively.

On to `CNCc1cccc2c1OCCOCCOCCN(CCN1CCOCC1)S(=O)(=O)c1ccc(cc1)-c1cnc(N)c(n1)C(=O)N2`, for which the growth with NCI-H23 lung was 42.3%; with NCI-H226 lung, 78.4%; in the test with NCI-H322M lung, 49.8%; in the test with HOP-62 NSCLC it was 100%; in the test with NCI-H460 lung, 30.7%; in the test on HOP-92 NSCLC, 87.9%. The growth in the test with NCI-H522 lung was 49%; in the test on A549/ATCC NSCLC, 46.4%; with 786-0 renal it was 10.6%; with COLO 205 colon, 22.3%; in the test on DU-145 prostate, 45.7%; in the test with K-562 leukemia, 12.6%. Also, the growth in the test with MALME-3M melanoma was 93.8%; in the test with MDA-MB-231 breast, 94.1%; in the test with RXF 393 renal, 14.8%; with SF-268 CNS, 68%; with SF-295 CNS, 68.1%; in the test with SF-539 CNS, 24.1%. Besides, the growth in the test on UACC-257 melanoma is 98.7%; with M14 melanoma, 26.4%.

As for `Cc1cc(O)cc(O)c1N=NC1=NCCS1`, the growth in the test on NCI-H23 lung is 98%; in the test with NCI-H226 lung, 117%; in the test on NCI-H322M lung, 97.8%; with HOP-62 NSCLC, 95.7%; with NCI-H460 lung, 115%; with HOP-92 NSCLC it was 109%. Moreover, the growth with NCI-H522 lung was 90.3%; with A549/ATCC NSCLC, 101%; with 786-0 renal, 96.6%; with COLO 205 colon it was 100%; in the test with DU-145 prostate, 103%; with K-562 leukemia, 89.7%. The growth with MALME-3M melanoma is 94.3%; with MDA-MB-231 breast it was 97.1%; in the test with RXF 393 renal it was 123%; in the test with SF-268 CNS, 94.6%; with SF-295 CNS, 101%; in the test on SF-539 CNS, 100%. Further, the growth with UACC-257 melanoma was 101%; in the test with M14 melanoma, 98%.
